# Assay results as given in PubChem BioAssay (Tox21).
# A number with no mark means an inactive call. Inconclusive results are not listed. Where a call stands in place of a potency, no number is given. Active and inactive are the calls of the source. Unless noted, calls follow the shape of the dose curve; as a rule, active = well fitted curve in the direction sought with a large enough effect in the repeat runs; inconclusive = weak or mixed curves; inactive = no such curve, though single readings can be large; an effect the other way counts as inactive or inconclusive.
# Key:
# [1] = qHTS assay for small molecule agonists of the p53 signaling pathway (AID 651631; calls by dose curve; also: nearly all actives have a fitted effect of over 15% in size; also: potency is read from the fitted curve at half-maximal effect)
# Method in brief: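 Readout was fluorescence from the LiveBLAzer FRET substrate, applied for 2 h at room temperature after 16 h compound exposure at 37 °C. Cells were the p53RE-bla HCT-116 line, with beta-lactamase driven by p53 response elements.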
# [2] = qHTS assay for small molecules that induce genotoxicity in human embryonic kidney cells expressing luciferase-tagged ATAD5 (AID 651632); also: nearly all actives have a fitted effect of over 15% in size
# Method in brief: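 Reporter cells (HEK293T) express luciferase-tagged ATAD5, a protein that accumulates after DNA damage. Treat 16 hr at 37C/5% CO2, add Amplite, wait 30 min at RT, and read luminescence.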
# [3] = qHTS assay for small molecule agonists of the p53 signaling pathway - cell viability (AID 651633; calls by dose curve; also: nearly all actives have a fitted effect of over 30% in size; also: potency is read from the fitted curve at half-maximal effect; as to activity change, negative = cytotoxicity: series mostly up to about 83 µM)
# Method in brief: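 p53RE-bla cells, seeded at 4,000 per well and rested 5 h at 37 C/5% CO2, received compounds in DMSO for 16 h at 37 C. CellTiter-Glo was then added, and luminescence was read after 30 min at room temperature to gauge cytotoxicity.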
# [4] = qHTS assay for small molecules that induce genotoxicity in human embryonic kidney cells expressing luciferase-tagged ATAD5 - cell viability (AID 651634; calls by dose curve; also: nearly all actives have a fitted effect of over 25% in size)
# Method in brief: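 Seeding of 2,000 HEK293T ATAD5-luciferase cells per well preceded pin-tool compound transfer. Plates sat 15.5 hr at 37C under 5% CO2, then fluorescence was read after 30 min with CellTiter-Fluor.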
# [5] = qHTS assay for small molecule disruptors of the mitochondrial membrane potential - cell viability (AID 720634; calls by dose curve;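 also: human HepG2 liver cancer cells; series mostly up to about 83 µM; nearly all actives have a fitted effect of over 20% in size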)
# Method in brief: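 Measuring cytotoxicity alongside mitochondrial potential, the screen quantified ATP by luminescence in HepG2 cells after 1 hr compound incubation and a 30 min room-temperature CellTiter-Glo step.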
# [6] = qHTS assay for small molecule disruptors of the mitochondrial membrane potential (AID 720635); also: potency is read from the fitted curve at half-maximal effect
# Method in brief: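 HepG2 cells (2,000/well) attached overnight at 37C, then took compound for 1 hr at 37C, 5% CO2. Mito-MPS dye was added for 30 min; fluorescence was read at 490/535 nm (monomers) and 540/590 nm (aggregates).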
# [7] = qHTS assay to test for compound auto fluorescence at 590 nm (red) in HepG2 cells (AID 720674)
# Method in brief: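 Rose Bengal sodium served as the red fluorophore standard. HepG2 monolayers (overnight attachment, MEM with 10% FBS) were exposed to test compounds for 1 hr at 37 C and read at Ex 540/Em 590 nm.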
# [8] = qHTS assay to test for compound auto fluorescence at 535 nm (green) in HepG2 cells (AID 720675)
# [9] = qHTS assay to test for compound auto fluorescence at 460 nm (blue) in HEK293 cells (AID 720678)
# Method in brief: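 Triamterene serves as the blue fluorophore standard. Compound signal at 405/460 nm is read in HEK293 wells (2,000 cells, 10% dialyzed FBS) after overnight treatment at 37C.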
# [10] = qHTS assay to test for compound auto fluorescence at 590 nm (red) in HEK293 cells (AID 720679)
# Method in brief: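 We plated HEK293 cells in 10% dialyzed FBS medium, let them adhere for 4-5 hr, then added 23 nL compound. Overnight at 37C and 5% CO2 preceded fluorescence measurement at 540/590nm.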
# [11] = qHTS assay to test for compound auto fluorescence at 535 nm (green) in HEK293 cells (AID 720680)
# [12] = qHTS assay to test for compound auto fluorescence at 460 nm (blue) in HEK293 cell free culture (AID 720681)
# Method in brief: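 Test compounds were pinned into cell-free culture medium (DMEM with 10% FBS) and fluorescence was read directly at Ex/Em 405/460 nm. Signals were expressed as fluorescence equivalents of triamterene, with DMSO vehicle as control.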
# [13] = qHTS assay to test for compound auto fluorescence at 535 nm (green) in HEK293 cell free culture (AID 720682)
# Method in brief: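 Compounds were pin-transferred into cell-free DMEM with 10% FBS, and green fluorescence was read at excitation 485 nm and emission 535 nm. Intensities were expressed as fluorescein-equivalent values.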
# [14] = qHTS assay to test for compound auto fluorescence at 590 nm (red) in HEK293 cell free culture (AID 720683)
# Method in brief: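 Tox21 10K library compounds were pinned into cell-free DMEM with 10% FBS and fluorescence was read at excitation 540 nm. Activity is expressed as Rose Bengal sodium equivalency.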
# [15] = qHTS assay to test for compound auto fluorescence at 590 nm (red) in HepG2 cell free culture (AID 720684)
# Method in brief: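 Red fluorescence (540 nm excitation, 590 nm emission) was measured after compound transfer into cell-free MEM supplemented with 10% FBS. Values are equivalencies against Rose Bengal sodium.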
# [16] = qHTS assay to test for compound auto fluorescence at 460 nm (blue) in HepG2 cell free culture (AID 720685)
# Method in brief: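 Compound (23 nL) or DMSO pinned into cell-free MEM with 10% FBS; blue fluorescence read at 405/460 nm excitation/emission, expressed as auto-fluorescence equivalency to triamterene.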
# [17] = qHTS assay to test for compound auto fluorescence at 460 nm (blue) in HepG2 cells (AID 720687)
# Method in brief: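 Cells (2,000/well in MEM with 10% FBS) attached overnight at 37 C, then were exposed to compound or DMSO for 1 hr at 37 C, 5% CO2. Fluorescence read at Ex/Em 405/460 nm, expressed as triamterene-equivalent signal.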
# [18] = target: Glucocorticoid receptor (Homo sapiens) (UniProt P04150); experiment: qHTS assay to identify small molecule antagonists of the glucocorticoid receptor (GR) signaling pathway (AID 720692; active = well fitted inhibition curve with a large enough effect in the signal ratio in the repeat runs, not every such curve was filed as active; the % refers to the signal ratio)
# Sequence of Glucocorticoid receptor (Homo sapiens) (P04150 whole entry, looked up): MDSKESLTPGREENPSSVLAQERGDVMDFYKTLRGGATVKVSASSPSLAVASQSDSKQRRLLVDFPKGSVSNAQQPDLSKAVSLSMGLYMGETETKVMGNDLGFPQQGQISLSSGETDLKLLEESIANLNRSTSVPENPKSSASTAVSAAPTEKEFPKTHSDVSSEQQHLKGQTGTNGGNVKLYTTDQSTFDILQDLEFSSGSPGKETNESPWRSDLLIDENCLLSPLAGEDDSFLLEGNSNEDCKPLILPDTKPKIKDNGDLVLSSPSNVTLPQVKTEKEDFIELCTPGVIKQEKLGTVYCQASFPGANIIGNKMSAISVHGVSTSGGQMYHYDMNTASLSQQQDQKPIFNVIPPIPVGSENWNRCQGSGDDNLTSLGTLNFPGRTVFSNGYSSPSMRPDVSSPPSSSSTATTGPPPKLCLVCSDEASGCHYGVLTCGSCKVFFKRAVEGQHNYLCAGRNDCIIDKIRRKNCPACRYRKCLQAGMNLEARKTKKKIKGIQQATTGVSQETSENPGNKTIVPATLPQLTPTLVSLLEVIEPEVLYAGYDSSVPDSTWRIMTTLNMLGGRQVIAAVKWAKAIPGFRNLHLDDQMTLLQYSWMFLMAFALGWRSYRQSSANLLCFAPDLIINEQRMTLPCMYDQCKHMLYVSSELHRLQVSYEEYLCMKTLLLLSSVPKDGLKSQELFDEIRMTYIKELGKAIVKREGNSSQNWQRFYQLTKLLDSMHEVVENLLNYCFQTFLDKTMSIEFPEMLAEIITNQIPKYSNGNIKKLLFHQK
# Method in brief: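 Dexamethasone (5 nM final) stimulated a stably integrated GRE-beta-lactamase reporter in HeLa cells during 18 h co-incubation with compounds; signal was quantified as fluorescence intensity of B/G FRET substrate after 2 h.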
# [19] = qHTS assay to test for compound auto fluorescence at 535 nm (green) in HepG2 cell free culture (AID 720686)
# [20] = target: Glucocorticoid receptor (Homo sapiens) (UniProt P04150); experiment: qHTS assay to identify small molecule agonists of the glucocorticoid receptor (GR) signaling pathway (AID 720691; active = well fitted activation curve with a large enough effect in the signal ratio in the repeat runs, not every such curve was filed as active; the % refers to the signal ratio)
# Method in brief: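 Reporter read-out: fluorescence intensity following 2 h room-temperature LiveBLAzer B/G FRET substrate loading. Prior step: GR-bla HeLa cells held 4 h, then treated 18 h at 37 C.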
structure (smiles),measurement,setting,value
O=c1[nH]c(=O)n([C@H]2C[C@H](O)[C@@H](CO)O2)cc1F,Potency,[1],944 nM (active)
same,Potency,[2],inactive
same,Potency,[3],211 nM (active)
same,Potency,[4],inactive
same,Potency,[5],inactive
same,Potency,[6],inactive
same,Potency,[7],inactive
same,Potency,[8],inactive
same,Potency,[9],inactive
same,Potency,[10],inactive
same,Potency,[11],inactive
same,Potency,[12],inactive
same,Potency,[13],inactive
same,Potency,[14],inactive
same,Potency,[15],inactive
same,Potency,[16],inactive
same,Potency,[17],inactive
same,Potency,[18],inactive
O=C(O)O,activation,[1],-6.09% [at 8.3 µM]
same,activation,[2],4.66% [at 8.08 µM]
same,"activity change, negative = cytotoxicity",[3],14.5% [at 8.08 µM]
same,"activity, negative = cytotoxicity",[4],16.8% [at 8.08 µM]
same,"activity change, negative = cytotoxicity",[5],7.92% [at 8.08 µM]
same,"ratio activity, negative = MMP loss",[6],7.15% [at 8.08 µM]
same,"fluorescence, relative to Rose Bengal",[7],-0.453% [at 3.72 µM]
same,"fluorescence, % of fluorescein control",[8],-0.0364% [at 3.72 µM]
same,"fluorescence, % of triamterene",[9],-0.0075% [at 3.72 µM]
same,"fluorescence, % of fluorescent control",[10],0.462% [at 3.72 µM]
same,"fluorescence, % of fluorescein",[11],-0.0067% [at 3.72 µM]
same,"fluorescence, % of fluorescent control",[12],0.0957% [at 3.72 µM]
same,activity change,[13],"-0.0576% [at 3.72 µM, active compounds read high]"
same,"fluorescence, % of fluorescent control",[14],-0.0236% [at 3.72 µM]
same,"fluorescence, % of Rose Bengal",[15],0.0094% [at 3.72 µM]
same,"fluorescence, % of fluorescent control",[16],0.0077% [at 3.72 µM]
same,"fluorescence, % of fluorescein control",[19],0.0195% [at 3.72 µM]
same,"fluorescence, % of fluorescent control",[17],-0.0691% [at 3.72 µM]
same,activation,[20],-0.133% [at 6.9 µM]
same,"activity change, negative = inhibition",[18],-1.88% [at 7.04 µM]
COCCOc1cc2cc(C(=O)NC3CCN(C(C)C)CC3)n(CC(=O)Nc3ccc(Cl)cn3)c2cn1,Potency,[1],inactive
same,Potency,[2],inactive
same,Potency,[3],inactive
same,Potency,[4],inactive
same,Potency,[5],inactive
same,Potency,[6],inactive
same,Potency,[7],inactive
same,Potency,[8],inactive
same,Potency,[9],inactive
same,Potency,[10],inactive
same,Potency,[11],inactive
same,Potency,[12],inactive
same,Potency,[13],inactive
same,Potency,[14],inactive
same,Potency,[15],inactive
same,Potency,[16],inactive
same,Potency,[17],inactive
same,Potency,[20],inactive
same,Potency,[18],inactive
CCCCOC(=O)CC,Potency,[1],inactive
same,Potency,[2],inactive
same,Potency,[3],inactive
same,Potency,[4],inactive
same,Potency,[5],inactive
same,Potency,[6],inactive
same,Potency,[7],inactive
same,Potency,[8],inactive
same,Potency,[9],inactive
same,Potency,[11],inactive
same,Potency,[12],inactive
same,Potency,[13],inactive
same,Potency,[14],inactive
same,Potency,[15],inactive
same,Potency,[16],inactive
same,Potency,[19],inactive
same,Potency,[20],inactive
same,Potency,[18],inactive
CCC(CC)(CC(=O)Nc1cccc(/C=C/c2nc(C3CCC3)cs2)c1)C(=O)O,Potency,[1],inactive
same,Potency,[2],inactive
same,Potency,[3],inactive
same,Potency,[4],inactive
same,Potency,[5],inactive
same,Potency,[6],27800 nM (active)
same,Potency,[7],inactive
same,Potency,[8],inactive
same,Potency,[9],inactive
same,Potency,[10],inactive
same,Potency,[11],inactive
same,Potency,[12],inactive
same,Potency,[13],inactive
same,Potency,[14],inactive
same,Potency,[15],inactive
same,Potency,[16],inactive
same,Potency,[19],inactive
same,Potency,[17],inactive
Nc1nc2c(ncn2COCCO)c(=O)[nH]1,Potency,[1],inactive
same,Potency,[2],inactive
same,Potency,[3],inactive
same,Potency,[4],inactive
same,Potency,[5],inactive
same,Potency,[6],inactive
same,"fluorescence, relative to Rose Bengal",[7],2e-05% [at 18.6 µM]
same,"fluorescence, % of fluorescein control",[8],0.0011% [at 18.6 µM]
same,"fluorescence, % of triamterene",[9],-0.0369% [at 18.6 µM]
same,"fluorescence, % of fluorescent control",[10],-0.073% [at 18.6 µM]
same,"fluorescence, % of fluorescein",[11],0.029% [at 18.6 µM]
same,"fluorescence, % of fluorescent control",[12],0.0219% [at 18.6 µM]
same,activity change,[13],"-0.0229% [at 18.6 µM, active compounds read high]"
same,"fluorescence, % of fluorescent control",[14],0.0201% [at 18.6 µM]
same,"fluorescence, % of Rose Bengal",[15],-0.264% [at 18.6 µM]
same,"fluorescence, % of fluorescent control",[16],0.0242% [at 18.6 µM]
same,"fluorescence, % of fluorescein control",[19],-0.0997% [at 18.6 µM]
same,"fluorescence, % of fluorescent control",[17],0.176% [at 18.6 µM]
same,Potency,[20],inactive
same,Potency,[18],inactive
